Hits are enriched below; roughly 0.93% of the tested compounds scored in any of these assays.
Phagocyt inh: macrophage phagocytosis inhibition | J774A.1 macrophage IgG-bead phagocytosis, imaging | inhibition, % at 5 µM | hit rate 0.07% among 110,000 | AID 1029;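 active = inhibition above the mean of the plate negative controls plus 5 SD, cut at about 13% in these data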;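 also: phagocytic index as fraction of beads internalized from green versus red external bead signal; plate controls were DMSO negative control for no effect and cytochalasin-D positive control for full effect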
IL1B NFkB inh: blocks IL-1B driven NFkB nuclear translocation in HUVEC cells. inhibition, % at 2 µM. hit rate 0.43% among 94,000. HUVEC IL-1B NFkB p65 nuclear translocation imaging. AID 796;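 active = inhibition above about 30% together with a positive call from visual inspection of the well image, limit read from the data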;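 also: nuclear over cytoplasmic p65 intensity ratio measured by imaging; 0% = IL-1B stimulated DMSO wells and 100% = unstimulated DMSO wells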
TNFa cytotox: HUVEC cytotoxicity counter-screen, TNF alpha stimulated. HUVEC TNFalpha-stimulated, Hoechst cell count, imaging. cell count reduction, % at 2 µM. hit rate 0.17% among 93,000. AID 848;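 active = cell count reduction exceeding the screen mean by over 5 SD, scaled to untreated wells per plate, cut at about 78% in these data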;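 also: cells counted after 24 h of TNF alpha exposure following the 1 h pretreatment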
IL1B NFkB pot: enhances IL-1B driven NFkB nuclear translocation. HUVEC IL-1B NFkB p65 nuclear translocation imaging. activation, % at 2 µM. hit rate 0.3% among 94,000. AID 819;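 active = activation above 40%, about the mean plus 3 SD, also judged a hit on visual image review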;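 also: percent activation is computed from the nuclear over cytoplasmic p65 intensity ratio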
HUVEC tox IL1B: toxic to HUVEC cells under IL-1B stimulation; cell count reduction, % at 2 µM; AID 845; hit rate 0.41% among 94,000; HUVEC cell count loss, Hoechst imaging, IL-1B stimulated;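 active = cell count reduction more than 3 SD above the screen-wide mean, cut at about 70% in these data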;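 also: normalized per plate to untreated control cells as the no-loss baseline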
* marks the source's active call; other numbers are inactive results; x = not tested or not shown; + = active, no number; [ ] = another dose, or the depositor's remark.

SMILES	Phagocyt inh	IL1B NFkB inh	TNFa cytotox	IL1B NFkB pot	HUVEC tox IL1B
CCCC(C)c1nnc(NC(=O)c2cc(C(=O)OC)cc([N+](=O)[O-])c2)s1 (stereo not given)	x	-9	x	2	16
O=C(c1ccc([N+](=O)[O-])cc1)N(Cc1ccc(Br)cc1)N1C(=O)CCCC1=O	1	9	-20	-9	14
Cc1ccc(Nc2nnc(SCC(=O)Nc3ccc(S(=O)(=O)N4CCOCC4)cc3)s2)cc1	4	34*	0	-34	84*
CCSc1nc2ccccc2n1C(=O)/C=C\c1ccc(OC)c(OC)c1	x	90*	22	-90	-10
CC1CN(S(=O)(=O)N(C)C)CCN1S(=O)(=O)N(C)C (stereo not given)	0	-2	0	2	88*
CC1CCCCC1N1CN=C(Nc2nc3ccccc3s2)NC1 (stereo not given)	x	-4	-41	4	-13
Cc1ccc(Nc2nc(N)nc(CN3CCN(c4ccccc4)CC3)n2)cc1Cl	+	-10	-20	10	-8
CCOc1ccc(Nc2cc(=O)oc3ccccc23)cc1	x	-3	-10	3	4
O=c1c2[nH]c3ccccc3c2ncn1Cc1cccnc1	-1	-50	-10	50*	1
CSc1oc(-c2ccco2)nc1S(=O)(=O)c1ccccc1	0	13	82*	-13	11
CCCCCC(=O)NC(NC(=S)N1CCOCC1)C(Cl)(Cl)Cl (stereo not given)	x	-9	-14	9	-14
Cc1cccc(N/C(N)=N/c2nc(C(F)(F)F)cc(=O)[nH]2)c1C	0	x	x	x	x
COc1cc2nc(-c3ccc(Br)o3)oc(=O)c2cc1OC	95*	-15	-24	15	-46
O=C(O)CCCC(=O)Nc1cccc(C(F)(F)F)c1	-2	x	x	x	x
Cc1ccc(-n2c(O)c(C=NC3CCS(=O)(=O)C3)c3ccccc3c2=O)cc1C (stereo not given)	-1	-43	-2	43*	39
O=C(CN1CCCc2ccccc21)N/N=C/c1c(O)ccc2ccccc12	-19	x	x	x	x
CCC1CCCCN1C(=O)CSc1nnc(-c2ccc(Cl)s2)o1 (stereo not given)	1	5	-2	-5	87*
CN(c1ccccc1C(=O)Nc1ccc(S(=O)(=O)N2CCCCC2)cc1)S(C)(=O)=O	-2	99*	5	-99	94*
COc1ccc(CCNC(=O)CCc2ccc(S(=O)(=O)NC(C)C)cc2)cc1	-2	x	x	x	x
Cc1ccc2nc(-c3ccc(Br)o3)oc(=O)c2c1	-3	-17	-23	17	0
CC(=O)Nc1ccc(S(=O)(=O)NCC(=O)OCC(=O)N2CCCc3ccccc32)cc1	-3	x	x	x	x
C=CCNc1nc(N)c(C(=O)Nc2cc(C)on2)s1	-1	10	-3	-10	77*
CC(CNC(=O)C(=O)NC(C)CCc1ccccc1)Cc1ccccc1 (stereo not given)	x	-9	-9	9	-69
COc1ccc(C(=O)N/C(=C\c2cn(C)c3ccccc23)C(=O)OCC(C)C)cc1	-6	x	x	x	x
CCCS(=O)(=O)N1CCCC(C(=O)NC2CCCC(C)C2C)C1 (stereo not given)	-1	-7	-14	7	-13
SMILES	Phagocyt inh	IL1B NFkB inh	TNFa cytotox	IL1B NFkB pot	HUVEC tox IL1B
CCCc1nc(SCC(=O)Nc2nc3c(s2)CCCC3)c2ccccc2n1	x	8	-3	-8	-14
COc1ccccc1NC(=O)C(C)NS(=O)(=O)c1ccccc1 (stereo not given)	x	8	-11	-8	73*
CCN(CC)S(=O)(=O)c1ccc(NC(=O)C(OC)c2ccccc2)cc1 (stereo not given)	-2	98*	-24	-98	90*
O/N=C1/CCCSc2ccccc21	0	-48	6	48*	6
COc1ccc(C2SCC(C(=O)NCc3ccc(F)cc3)N2C(C)=O)cc1 (stereo not given)	x	-3	-46	3	-3
O=C1CC(C(=O)Nc2ccc(Br)cc2)C2(CCCC2)O1 (stereo not given)	0	25	4	-25	82*
CCOC(=O)c1cc2c(=O)n3ccccc3nc2n(CCCOC)c1=NC(=O)c1cccnc1	x	-44	-28	44*	0
CCCCNC(=O)COC(=O)c1ccc(Cl)c(S(N)(=O)=O)c1	2	4	-17	-4	18
CN(c1ccccc1C(=O)Nc1ccc(S(=O)(=O)N2CCCC2)cc1)S(C)(=O)=O	-1	-2	-9	2	-104
Cc1ccc(C(=O)C(NC(=O)c2ccco2)Nc2sc3c(c2C(N)=O)CCCC3)cc1 (stereo not given)	x	-11	-7	11	12
O=C(OCn1ncc(Cl)c(Cl)c1=O)c1ccc(C(F)(F)F)cc1	x	41*	5	-41	2
Cc1cc(-n2c(C)cc(C(=O)CN3C(=O)NC4(CCCCC4)C3=O)c2C)no1	0	-13	90*	13	-22
CCn1cc(C(=O)OCc2ccc(F)cc2)c(=O)c2ccc(C)nc21	-1	6	-19	-6	86*
Cc1csc(NC(=O)c2ccccc2C(=O)O)n1	-2	25	-5	-25	86*
